Measurements: PubChem BioAssay (EPA / NIEHS)
Activity calls are given as the source filed them. The calls were made as follows: active = hit-call score of the fitted dose curve at least 0.9, where 1 is the maximum; inactive = score below 0.9.

Assay: ATG_VDRE_CIS: Attagene CIS-FACTORIAL HepG2 Assay for human Vitamin D Receptor Element (VDRE) (AID 2282968)
Details: HepG2 VDRE cis-reporter transcription, actives raise or lower the signal
In short: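 In transiently transfected HepG2 liver cells, gain or loss of reporter mRNA after 24 h exposure is scored relative to DMSO, using fluorescence detection by capillary electrophoresis of RT-PCR products.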

Compound	AC50	outcome
CC1=CC2C3C=CC(C3)C2C1C (stereo not given)	1.81 µM (active)	
C[Si](Cl)(Cl)CCC(F)(F)C(F)(F)C(F)(F)C(F)(F)C(F)(F)C(F)(F)F		inactive
OCC(O)CC(F)(F)C(F)(F)C(F)(F)C(F)(F)F (stereo not given)		inactive
O=C(O)C(F)(F)C(F)(F)C(F)(F)OC(F)(F)F		inactive
CSc1ccc(O)cc1C		inactive
OCC(F)(F)C(F)(F)C(F)(F)CO		inactive
O=C1c2ccccc2C(=O)c2c(Cl)cccc21		inactive
OCC(O)CC(F)(F)C(F)(F)C(F)(F)C(F)(F)C(F)(F)C(F)(F)C(F)(F)C(F)(F)F (stereo not given)		inactive
CCC(=O)OC(C)c1ccccc1 (stereo not given)		inactive
CCC(Cc1c(I)cc(I)c(N)c1I)C(=O)O (stereo not given)		inactive
COC(F)(C(F)F)C(F)(F)F (stereo not given)		inactive
CN(C(=O)C(F)(F)C(F)(F)C(F)(F)F)[Si](C)(C)C		inactive
NCC(F)(F)C(F)(F)C(F)(F)C(F)(F)C(F)(F)C(F)(F)F		inactive
OCC(F)(F)C(F)(F)C(F)(F)C(F)(F)C(F)(F)C(F)(F)C(F)(F)C(F)(F)CO		inactive
OCCCC(F)(F)C(F)(F)C(F)(F)C(F)(F)C(F)(F)C(F)(F)C(F)(F)C(F)(F)F		inactive
O=C1C=CC(=O)N1c1ccccc1		inactive
NC(=O)C(F)(F)C(F)(F)C(F)(F)C(F)(F)C(F)(F)C(F)(F)C(F)(F)F		inactive
O=C(O)C(F)(F)OC(F)(F)C(F)(F)OC(F)(F)C(F)(F)OC(F)(F)F		inactive
FC(F)(F)C(F)(F)C(F)(F)CC1CO1 (stereo not given)		inactive
Cc1ccc(S(=O)(=O)C(I)I)cc1	9.01 µM (active)	
